PubChem BioAssay (Tox21)
Results filed as inconclusive are left out. Entries that show only a call come without a potency. A number with no mark means an inactive call. Activity calls are given as the source filed them. Unless noted, calls follow the shape of the dose curve; as a rule, active = well fitted curve in the direction sought with a large enough effect in the repeat runs; inconclusive = weak or mixed curves; inactive = no such curve, though single readings can be large; an effect the other way counts as inactive or inconclusive.

Key:
[1] = qHTS assay to identify small molecule antagonists of the thyroid receptor (TR) signaling pathway - cell viability counter screen (AID 743064); also: nearly all actives have a fitted effect of over 50% in size
Procedure, shortened: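 Counter screen for cytotoxicity: compound plus T3 (1 nM final) on GH3.TRE-Luc cells, 23.5 h at 37 °C, then fluorescence viability readout with CellTiter-Fluor.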

[2] = qHTS assay to identify small molecule antagonists of the thyroid receptor (TR) signaling pathway (AID 743065); also: nearly all actives have a fitted effect of over 55% in size
Procedure, shortened: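 GH3.TRE-Luc rat pituitary cells carrying two TR response elements driving luciferase were plated for 4 h, given compound plus 1 nM T3 (final), and incubated 23.5 h at 37 C. ONE-Glo luminescence measured reporter inhibition; CellTiter-Fluor fluorescence tracked cytotoxicity.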

[3] = system: thyroid hormone receptor (rat, GH3 cells); experiment: qHTS assay to identify small molecule agonists of the thyroid receptor (TR) signaling pathway (AID 743066; calls by dose curve)
[4] = target: Estrogen receptor (Homo sapiens) (UniProt P03372); experiment: qHTS assay to identify small molecule antagonists of the estrogen receptor alpha (ER-alpha) signaling pathway (AID 743069; active = well fitted curve in the direction sought with a large enough effect in the signal ratio in the repeat runs, not every such curve was filed as active; the % refers to the signal ratio)
Chain of Estrogen receptor (Homo sapiens) (P03372 whole entry, looked up): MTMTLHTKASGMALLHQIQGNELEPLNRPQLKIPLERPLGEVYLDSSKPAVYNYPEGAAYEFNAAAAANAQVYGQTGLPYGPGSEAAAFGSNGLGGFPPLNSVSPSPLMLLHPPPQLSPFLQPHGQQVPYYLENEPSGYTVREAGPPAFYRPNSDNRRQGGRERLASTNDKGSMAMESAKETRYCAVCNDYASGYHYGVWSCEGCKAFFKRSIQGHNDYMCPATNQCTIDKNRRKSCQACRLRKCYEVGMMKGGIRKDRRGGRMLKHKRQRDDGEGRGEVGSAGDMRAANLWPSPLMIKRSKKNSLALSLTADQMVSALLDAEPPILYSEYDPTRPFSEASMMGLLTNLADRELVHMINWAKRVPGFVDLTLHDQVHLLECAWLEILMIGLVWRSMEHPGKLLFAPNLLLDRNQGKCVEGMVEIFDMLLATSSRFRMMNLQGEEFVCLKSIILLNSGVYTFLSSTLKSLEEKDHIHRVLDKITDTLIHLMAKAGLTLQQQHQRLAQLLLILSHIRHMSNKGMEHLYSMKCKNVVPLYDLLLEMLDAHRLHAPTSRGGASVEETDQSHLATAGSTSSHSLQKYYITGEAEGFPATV
Procedure, shortened: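 Screening used a UAS-driven beta-lactamase reporter integrated into HEK293 cells expressing ER-alpha, stimulated with 17beta-estradiol alongside test compounds over 18 hr at 37C; signal came from LiveBLAzer B/G FRET fluorescence.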

[5] = qHTS assay to identify small molecule antagonists of the estrogen receptor alpha (ER-alpha) signaling pathway - cell viability counter screen (AID 743074; calls by dose curve; also: nearly all actives have a fitted effect of over 45% in size)
[6] = target: Estrogen receptor (Homo sapiens) (UniProt P03372); experiment: qHTS assay to identify small molecule agonists of the estrogen receptor alpha (ER-alpha) signaling pathway (AID 743075; calls by dose curve)
[7] = target: Estrogen receptor (Homo sapiens) (UniProt P03372); experiment: qHTS assay to identify small molecule agonists of the estrogen receptor alpha (ER-alpha) signaling pathway using the BG1 cell line (AID 743079); conditions: BG1Luc4E2 cells, ERE-luciferase agonist, 22 h; activation: at 70.3 µM (top of the series); also: nearly all actives have a fitted effect of over 20% in size; also: potency is read from the fitted curve at half-maximal effect
[8] = qHTS assay to identify small molecule antagonists of the estrogen receptor alpha (ER-alpha) signaling pathway using the BG1 cell line (AID 743080; calls by dose curve;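 also: BG1 cells stimulated with 17beta-estradiol alongside compound; nearly all actives have a fitted effect of over 25% in size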)
Procedure, shortened: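 BG1-Luc-4E2 cells (endogenous full-length ER-alpha, 4xERE luciferase) hormone-starved 5 days in charcoal-stripped FBS, plated 4,000/well for 24 h, then compound plus 17beta-estradiol for 21.5 h at 37 C; ONE-Glo luminescence read.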

[9] = qHTS assay to identify small molecule antagonists of the estrogen receptor alpha (ER-alpha) signaling pathway using the BG1 cell line - cell viability counter screen (AID 743081);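 also: compound given together with 17beta-estradiol as the ER stimulus; nearly all actives have a fitted effect of over 45% in size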
Aromatase (Homo sapiens) = Aromatase (Homo sapiens) (UniProt P11511); experiment: qHTS assay to identify aromatase inhibitors (AID 743083); also: nearly all actives have a fitted effect of over 55% in size
Chain of Aromatase (Homo sapiens) (P11511 whole entry, looked up): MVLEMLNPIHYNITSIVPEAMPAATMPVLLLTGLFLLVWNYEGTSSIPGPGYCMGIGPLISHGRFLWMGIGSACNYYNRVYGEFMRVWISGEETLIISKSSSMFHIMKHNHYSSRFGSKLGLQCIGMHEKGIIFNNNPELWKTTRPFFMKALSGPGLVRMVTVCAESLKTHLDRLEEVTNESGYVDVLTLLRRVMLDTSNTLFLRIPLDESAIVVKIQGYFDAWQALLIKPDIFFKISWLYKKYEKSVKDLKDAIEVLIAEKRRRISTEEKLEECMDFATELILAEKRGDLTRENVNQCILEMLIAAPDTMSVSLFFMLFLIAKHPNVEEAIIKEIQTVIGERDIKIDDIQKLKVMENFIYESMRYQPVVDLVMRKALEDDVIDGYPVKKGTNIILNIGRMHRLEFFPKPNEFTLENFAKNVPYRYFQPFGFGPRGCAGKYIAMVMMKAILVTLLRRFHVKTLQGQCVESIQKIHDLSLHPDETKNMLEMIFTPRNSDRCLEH

[10] = qHTS assay to identify aromatase inhibitors - cell viability counter screen (AID 743084);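 also: cells stimulated with testosterone during compound exposure; nearly all actives have a fitted effect of over 55% in size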
[11] = target: Aryl hydrocarbon receptor (Homo sapiens) (UniProt P35869); experiment: qHTS assay to identify small molecule that activate the aryl hydrocarbon receptor (AhR) signaling pathway (AID 743085);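 also: HG2L7.5c1 human HepG2 liver cells with stably integrated DRE-driven firefly reporter; nearly all actives have a fitted effect of over 15% in size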
Chain of Aryl hydrocarbon receptor (Homo sapiens) (P35869 whole entry, looked up): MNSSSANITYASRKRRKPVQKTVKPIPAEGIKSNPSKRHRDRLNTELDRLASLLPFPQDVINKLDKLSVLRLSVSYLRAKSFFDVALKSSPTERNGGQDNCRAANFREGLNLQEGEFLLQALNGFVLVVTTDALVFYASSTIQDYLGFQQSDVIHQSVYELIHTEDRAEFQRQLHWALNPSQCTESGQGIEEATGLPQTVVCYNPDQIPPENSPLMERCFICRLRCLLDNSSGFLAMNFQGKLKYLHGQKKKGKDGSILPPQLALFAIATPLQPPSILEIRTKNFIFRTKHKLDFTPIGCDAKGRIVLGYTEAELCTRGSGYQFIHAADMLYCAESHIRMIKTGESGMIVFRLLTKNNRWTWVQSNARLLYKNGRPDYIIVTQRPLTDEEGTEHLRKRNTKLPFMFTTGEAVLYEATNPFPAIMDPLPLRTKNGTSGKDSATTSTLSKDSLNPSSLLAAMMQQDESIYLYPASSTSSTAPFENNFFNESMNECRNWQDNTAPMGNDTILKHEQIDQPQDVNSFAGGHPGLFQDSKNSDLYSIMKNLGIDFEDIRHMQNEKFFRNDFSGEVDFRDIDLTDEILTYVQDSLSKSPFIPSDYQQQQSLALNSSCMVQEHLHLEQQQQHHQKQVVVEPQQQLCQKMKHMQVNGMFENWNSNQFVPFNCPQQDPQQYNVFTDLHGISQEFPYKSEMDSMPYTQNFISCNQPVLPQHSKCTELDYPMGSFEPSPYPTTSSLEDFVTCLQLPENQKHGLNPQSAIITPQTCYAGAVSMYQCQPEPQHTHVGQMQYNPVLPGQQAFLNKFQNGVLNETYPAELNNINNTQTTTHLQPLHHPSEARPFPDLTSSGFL
Procedure, shortened: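 Measured in HG2L7.5c1 cells: CellTiter-Fluor signal (30 min incubation, 37C) for viability, then luciferase luminescence (30 min, room temperature). Compound contact time was 24 h at 37C, following a 5 h pre-incubation.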

[12] = qHTS assay to identify small molecule that activate the aryl hydrocarbon receptor (AhR) signaling pathway - cell viability counter screen (AID 743086);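 also: HepG2 liver cells carrying the AhR DRE luciferase reporter; nearly all actives have a fitted effect of over 45% in size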
Procedure, shortened: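 HepG2-AhR-luc (HG2L7.5c1) cells, 4000/well, were preincubated 5 h at 37C, exposed to compound in qHTS format for 24 hr at 37C, then given CellTiter-Fluor for 30 min; viability was read as fluorescence in the reporter wells.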

[13] = target: Peroxisome proliferator-activated receptor gamma (Homo sapiens) (UniProt P37231); experiment: qHTS assay to identify small molecule agonists of the peroxisome proliferator-activated receptor gamma (PPARg) signaling pathway (AID 743094; active = well fitted activation curve with a large enough effect in the signal ratio in the repeat runs, not every such curve was filed as active; the % refers to the signal ratio)
Chain of Peroxisome proliferator-activated receptor gamma (Homo sapiens) (P37231 whole entry, looked up): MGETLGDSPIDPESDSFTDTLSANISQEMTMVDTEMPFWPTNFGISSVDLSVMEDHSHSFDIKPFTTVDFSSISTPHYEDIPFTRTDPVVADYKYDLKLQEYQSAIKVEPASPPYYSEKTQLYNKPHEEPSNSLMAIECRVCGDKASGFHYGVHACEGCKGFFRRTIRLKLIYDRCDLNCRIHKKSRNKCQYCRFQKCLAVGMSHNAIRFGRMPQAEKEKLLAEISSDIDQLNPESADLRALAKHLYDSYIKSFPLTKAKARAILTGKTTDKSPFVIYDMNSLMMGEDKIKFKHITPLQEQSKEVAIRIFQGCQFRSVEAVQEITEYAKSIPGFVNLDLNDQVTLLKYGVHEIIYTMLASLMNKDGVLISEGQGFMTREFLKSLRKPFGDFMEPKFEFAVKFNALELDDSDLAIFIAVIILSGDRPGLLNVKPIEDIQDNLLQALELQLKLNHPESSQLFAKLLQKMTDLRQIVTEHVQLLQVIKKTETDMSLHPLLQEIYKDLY
Procedure, shortened: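 HEK293H PPARg-bla cells, 5 h settle at 37C/5% CO2; compound (DMSO) 17 h, 37C; B/G FRET substrate 1 h RT; fluorescence intensity read-out. qHTS format.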

[14] = qHTS assay to identify small molecule phospholipidosis (PLD) inducers (AID 1259344; active = well fitted curve in the direction sought with a large enough effect; an effect the other way counts as inactive or inconclusive)
Procedure, shortened: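 Cells (HepG2, 900 per well) attach for 4 h, receive LipidTOX Red and compound together, incubate 24 h at 37 C, are fixed 30 min with paraformaldehyde/Hoechst, then imaged at one site per well.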

[15] = target: Nuclear receptor subfamily 1 group I member 2 (Rattus norvegicus) (UniProt Q9R1A7); experiment: Rat pregnane X receptor (rPXR) activation by small molecules, qHTS assay (AID 1346983); conditions: rPXR luciferase reporter cells, One-Glo luminescence, 24 h; max activation: stronger effect = higher value; also: nearly all actives have a fitted effect of over 20% in size
Chain of Nuclear receptor subfamily 1 group I member 2 (Rattus norvegicus) (Q9R1A7 whole entry, looked up): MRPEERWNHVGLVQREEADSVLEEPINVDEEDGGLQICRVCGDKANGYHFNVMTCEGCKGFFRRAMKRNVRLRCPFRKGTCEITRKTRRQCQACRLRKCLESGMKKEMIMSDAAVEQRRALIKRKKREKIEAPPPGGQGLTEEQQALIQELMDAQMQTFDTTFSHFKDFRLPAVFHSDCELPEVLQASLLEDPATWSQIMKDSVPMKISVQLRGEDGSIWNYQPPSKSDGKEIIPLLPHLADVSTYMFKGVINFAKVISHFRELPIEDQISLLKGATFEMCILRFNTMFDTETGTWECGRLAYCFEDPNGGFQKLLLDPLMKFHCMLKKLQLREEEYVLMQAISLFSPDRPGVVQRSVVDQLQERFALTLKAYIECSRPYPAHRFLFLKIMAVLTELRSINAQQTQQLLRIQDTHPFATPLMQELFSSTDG
Procedure, shortened: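 Cell-based rPXR luciferase reporter assay, 2,000 cells per well, rested 5hr at 37 C before compound addition in DMSO, then 24 hr at 37 C. One-Glo reagent was added and luminescence read after 30 min at room temperature.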

[16] = target: Nuclear receptor subfamily 1 group I member 2 (Homo sapiens) (UniProt O75469); experiment: CYP3A4 induction through human pregnane X receptor (PXR) by small molecules, qHTS assay (AID 1346984); also: nearly all actives have a fitted effect of over 40% in size
Procedure, shortened: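 HepG2-derived DPX-2 line carrying PXR plus a CYP3A4-promoter luciferase reporter; cells plated 5 hr, compound-exposed 24 hr at 37C. CYP3A4 activity probed with 3uM (final) Luciferin-IPA for 3hr, then luciferase read after One-Glo.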

[17] = target: Nuclear receptor subfamily 1 group I member 2 (Homo sapiens) (UniProt O75469); experiment: Human pregnane X receptor (PXR) activation by small molecules, qHTS assay (AID 1346985); also: nearly all actives have a fitted effect of over 40% in size
Procedure, shortened: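 DPX-2 cells (HepG2 co-transfected with a PXR response element and a CYP3A4-promoter luciferase construct) were seeded at 2,000 per well, rested 5 hr at 37C, then exposed to DMSO-dissolved compounds for 24 hr. Activation was read as luciferase luminescence.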

SMILES: CCCCC(O)c1ccccc1 (configuration not stated)
- Potency [1]: inactive
- Potency [2]: inactive
- Potency [3]: inactive
- Potency [4]: inactive
- Potency [5]: inactive
- Potency [6]: inactive
- Potency [7]: 21.1 µM (active)
- Potency [8]: inactive
- Potency [9]: inactive
- Potency (Aromatase (Homo sapiens)): inactive
- Potency [10]: inactive
- Potency [11]: inactive
- Potency [12]: inactive
- Potency [13]: inactive
- Potency [14]: inactive
- max activation [15]: -0.82%
- Potency [16]: inactive
- Potency [17]: inactive

SMILES: CC(C)CCCC(C)NC(C)C (configuration not stated)
- Potency [1]: inactive
- Potency [2]: inactive
- Potency [3]: inactive
- Potency [4]: inactive
- Potency [5]: inactive
- Potency [6]: inactive
- Potency [7]: inactive
- Potency [8]: inactive
- Potency [9]: inactive
- Potency (Aromatase (Homo sapiens)): inactive
- Potency [10]: inactive
- Potency [11]: inactive
- Potency [12]: inactive
- Potency [13]: inactive
- Potency [14]: inactive
- max activation [15]: -0.288%
- Potency [16]: inactive
- Potency [17]: inactive

SMILES: COc1ccc(C(=O)CCC(=O)O)c2ccccc12
- Potency [1]: inactive
- Potency [2]: inactive
- Potency [3]: inactive
- Potency [4]: inactive
- Potency [5]: inactive
- Potency [6]: inactive
- Potency [7]: inactive
- Potency [8]: inactive
- Potency [9]: inactive
- Potency (Aromatase (Homo sapiens)): inactive
- Potency [10]: inactive
- Potency [11]: inactive
- Potency [12]: inactive
- Potency [14]: inactive
- max activation [15]: -4.04%
- Potency [16]: inactive
- Potency [17]: inactive

SMILES: CNC(C)[C@@H]1CC[C@@H](N)[C@@H](O[C@H]2[C@H](O)[C@@H](O[C@H]3OC[C@](C)(O)[C@H](NC)[C@H]3O)[C@H](N)C[C@@H]2N)O1 (some centres not stated)
- Potency [14]: inactive
- max activation [15]: -0.0148%
- Potency [16]: inactive
- Potency [17]: inactive

SMILES: CC(C)(C)NCC(O)CSc1nc(-c2ccc(C(N)=O)s2)cs1 (configuration not stated)
- Potency [1]: inactive
- Potency [2]: inactive
- Potency [3]: inactive
- Potency [4]: inactive
- Potency [5]: inactive
- Potency [6]: inactive
- Potency [7]: inactive
- Potency [8]: inactive
- Potency [9]: inactive
- Potency (Aromatase (Homo sapiens)): inactive
- Potency [10]: inactive
- Potency [14]: inactive
- max activation [15]: -4.09%
- Potency [16]: inactive
- Potency [17]: inactive

SMILES: CC(=O)N[C@@H](C=O)[C@@H](O)[C@H](O)[C@H](O)CO
- Potency [1]: inactive
- Potency [2]: inactive
- Potency [3]: inactive
- Potency [4]: inactive
- Potency [5]: inactive
- Potency [6]: inactive
- Potency [7]: inactive
- Potency [8]: inactive
- Potency [9]: inactive
- Potency (Aromatase (Homo sapiens)): inactive
- Potency [10]: inactive
- Potency [11]: inactive
- Potency [12]: inactive
- Potency [14]: inactive
- max activation [15]: -0.914%
- Potency [16]: inactive
- Potency [17]: inactive

SMILES: OCC(O)CO
- Potency [14]: inactive
- max activation [15]: -5.18%

SMILES: CO/N=C(\C(=O)N[C@@H]1C(=O)N2C(C(=O)O)=CCS[C@H]12)c1csc(N)n1
- Potency [1]: inactive
- Potency [2]: inactive
- Potency [3]: inactive
- Potency [4]: inactive
- Potency [5]: inactive
- Potency [6]: inactive
- Potency [7]: inactive
- Potency [8]: inactive
- Potency [9]: inactive
- Potency (Aromatase (Homo sapiens)): inactive
- Potency [10]: inactive
- Potency [11]: inactive
- Potency [12]: inactive
- Potency [13]: inactive
- Potency [14]: inactive
- max activation [15]: -4.38%
- Potency [16]: inactive
- Potency [17]: inactive

SMILES: NCc1ccccc1CC(=O)N[C@@H]1C(=O)N2C(C(=O)O)=C(CSc3nnnn3CC(=O)O)CS[C@H]12
- Potency [1]: inactive
- Potency [2]: inactive
- Potency [3]: inactive
- Potency [4]: inactive
- Potency [5]: inactive
- Potency [6]: inactive
- Potency [7]: inactive
- Potency [8]: inactive
- Potency [9]: inactive
- Potency (Aromatase (Homo sapiens)): inactive
- Potency [10]: inactive
- Potency [12]: inactive
- Potency [13]: inactive
- Potency [14]: inactive
- max activation [15]: -0.103%
- Potency [16]: inactive
- Potency [17]: inactive

SMILES: O=C(O)C1=C(CSc2nnnn2CS(=O)(=O)O)CS[C@@H]2[C@H](NC(=O)[C@H](O)c3ccccc3)C(=O)N12
- Potency [1]: inactive
- Potency [2]: inactive
- Potency [3]: inactive
- Potency [4]: inactive
- Potency [5]: inactive
- Potency [6]: inactive
- Potency [7]: 37.6 µM (active)
- Potency [8]: inactive
- Potency [9]: inactive
- Potency (Aromatase (Homo sapiens)): inactive
- Potency [10]: inactive
- Potency [11]: inactive
- Potency [12]: inactive
- Potency [13]: inactive
- Potency [14]: inactive
- max activation [15]: -0.182%
- Potency [16]: inactive
- Potency [17]: inactive

SMILES: C[Se]CCC(N)C(=O)O (configuration not stated)
- Potency [1]: inactive
- Potency [2]: inactive
- Potency [3]: inactive
- Potency [4]: inactive
- Potency [5]: inactive
- Potency [6]: inactive
- Potency [7]: inactive
- Potency [8]: inactive
- Potency [9]: inactive
- Potency (Aromatase (Homo sapiens)): inactive
- Potency [10]: inactive
- Potency [12]: inactive
- Potency [13]: inactive
- Potency [14]: inactive
- max activation [15]: -0.898%
- Potency [16]: inactive
- Potency [17]: inactive

SMILES: CCCc1ccc(C(=O)O)cc1
- Potency [1]: inactive
- Potency [2]: inactive
- Potency [3]: inactive
- Potency [4]: inactive
- Potency [5]: inactive
- Potency [6]: inactive
- Potency [7]: inactive
- Potency [8]: inactive
- Potency [9]: inactive
- Potency (Aromatase (Homo sapiens)): inactive
- Potency [10]: inactive
- Potency [11]: inactive
- Potency [12]: inactive
- Potency [13]: inactive
- Potency [14]: inactive
- max activation [15]: -2.43%
- Potency [16]: inactive
- Potency [17]: inactive

SMILES: NC(N)=NCC1COc2ccccc2O1 (configuration not stated)
- Potency [1]: inactive
- Potency [2]: inactive
- Potency [3]: inactive
- Potency [4]: inactive
- Potency [5]: inactive
- Potency [6]: inactive
- Potency [7]: inactive
- Potency [8]: inactive
- Potency (Aromatase (Homo sapiens)): inactive
- Potency [10]: inactive
- Potency [12]: inactive
- Potency [13]: inactive
- Potency [14]: inactive
- max activation [15]: -4.35%
- Potency [16]: inactive
- Potency [17]: inactive

SMILES: O=C(CCCCCCCCCCCCC1CCCC1)Nc1ccc(S(=O)(=O)c2ccc(NC(=O)CCCCCCCCCCCCC3CCCC3)cc2)cc1
- Potency [1]: inactive
- Potency [2]: inactive
- Potency [3]: inactive
- Potency [4]: inactive
- Potency [5]: inactive
- Potency [6]: inactive
- Potency [7]: inactive
- Potency [8]: inactive
- Potency [9]: inactive
- Potency (Aromatase (Homo sapiens)): inactive
- Potency [10]: inactive
- Potency [12]: inactive
- Potency [13]: inactive
- Potency [14]: inactive
- max activation [15]: -2.51%
- Potency [16]: inactive
- Potency [17]: inactive
